Data on 16 compounds can be found in PubChem BioAssay (Tox21).

“And” between values parts separate entries of the source, which are not always exact repeats. Identical values can stand only once. Records with an inconclusive call do not appear. Some compounds were tested as several samples or in several runs, with calls that do not always agree. The source made the active and inactive calls. The call rests on the fitted dose curve; in most records, active means well fitted curve in the direction sought with a large enough effect in the repeat runs; inconclusive means weak or mixed curves; inactive means no such curve, though single readings can be large; an effect the other way counts as inactive or inconclusive.

The nature of experiment [1]: Caspase-3/7 induction in HepG2 cells by small molecules, qHTS assay (AID 1346978). Further: nearly all actives have a fitted effect of over 15% in size. The procedure, abridged:
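Caspase-3/7 induction was measured by Caspase-Glo 3/7 luminescence (30 min, room temperature) after a 17 hr compound exposure of wild-type HepG2 cells seeded at 2,000 per well and pre-incubated 5 hr.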
A general note: Quantitative high-throughput screening tests each substance at several concentrations.

Experiment [2] in a line: Caspase-3/7 induction in CHO-K1 cells by small molecules, qHTS cell viability counter screen (AID 1346979). Further: nearly all actives have a fitted effect of over 35% in size. Further: potency means the concentration at half of the fitted maximal effect. The procedure, abridged: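 CellTiter-Fluor viability check, qHTS format: wild-type CHO-K1, 16hr compound treatment, 1hr reagent incubation, fluorescence read.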
The nature of experiment [3]: Caspase-3/7 induction in CHO-K1 cells by small molecules, qHTS assay (AID 1346980). Further: nearly all actives have a fitted effect of over 15% in size. In a few lines:
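Luminescent Caspase-Glo 3/7 read (30min, room temperature) quantified apoptosis induction. Cells were wild-type CHO-K1, treated with compound for 17hr at 37 C and 5% CO2.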

In experiment [4] the target is Nuclear receptor subfamily 1 group I member 2 (Homo sapiens) (UniProt O75469). Kind of experiment: Human pregnane X receptor (PXR) small molecule agonists, qHTS assay (AID 1346982). Further: nearly all actives have a fitted effect of over 35% in size. Further: potency means the concentration at half of the fitted maximal effect. The procedure, abridged:
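Luminescence (ONE-Glo, 30 min RT) after 24 hr compound exposure of PXR-Luc HepG2 cells; cells rested 5 hr post-plating in 5% charcoal-stripped FBS medium.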

The target of experiment [5] is Cytochrome P450 2D6 (Homo sapiens) (UniProt P10635). Kind of experiment: Cytochrome P450 Family 2 Subfamily D Member 6 (CYP2D6) small molecule antagonists: luciferase reporter qHTS assay (AID 1671196). Further: series mostly up to about 120 µM; nearly all actives have a fitted effect of over 50% in size. In a few lines: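 Inhibition of CYP2D6 was gauged by loss of luminescence, since light produced tracks the luciferin generated from a proluciferin substrate. A 10 min room-temperature preincubation preceded 1 h NADPH-supported turnover.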

Experiment [6] can be described thus: Caspase-3/7 induction in HepG2 cells by small molecules, qHTS cell viability counter screen (AID 1346981). Further: nearly all actives have a fitted effect of over 30% in size. Further: potency means the concentration at half of the fitted maximal effect. The procedure, abridged: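 Counter screen for cytotoxicity: HepG2 exposed 16 hr to compounds, then CellTiter-Fluor viability signal (fluorescence, 1 hr reagent incubation).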
In experiment [7] the target is Cytochrome P450 2C19 (Homo sapiens) (UniProt P33261). The experiment in a line: Cytochrome P450 Family 2 Subfamily C Member 19 (CYP2C19) small molecule antagonists: luciferase reporter qHTS assay (AID 1671197). Further: nearly all actives have a fitted effect of over 65% in size. Further: potency means the concentration at half of the fitted maximal effect. The procedure, abridged:
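Inhibition of CYP2C19 was scored from loss of luminescence in a P450-Glo proluciferin substrate assay, NADPH-started and run 1 h at 37C, with ketoconazole as positive control.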
On the technique in general: In a reporter assay the amount or activity of a reporter protein is the signal.

Experiment [8] concerns the target Nuclear receptor subfamily 1 group I member 2 (Rattus norvegicus) (UniProt Q9R1A7). The experiment in a line: Rat pregnane X receptor (rPXR) activation by small molecules, qHTS assay (AID 1346983). Further: nearly all actives have a fitted effect of over 20% in size. The following applies: rPXR luciferase reporter cells, One-Glo luminescence, 24 h; stronger effect = higher value. The procedure, abridged:
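Luminescent readout (One-Glo luciferase, 30 min room temperature) followed 24 hr compound treatment at 37 C of rPXR cells plated 2,000 per well and preincubated 5hr; qHTS format with compounds delivered in DMSO.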

The target in experiment [9] is Nuclear receptor subfamily 1 group I member 2 (Homo sapiens) (UniProt O75469). Kind of experiment: Human pregnane X receptor (PXR) activation by small molecules, qHTS assay (AID 1346985). Further: nearly all actives have a fitted effect of over 40% in size. The procedure, abridged: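 DPX-2 cells (HepG2 co-transfected with a PXR response element and a CYP3A4-promoter luciferase construct) were seeded at 2,000 per well, rested 5 hr at 37C, then exposed to DMSO-dissolved compounds for 24 hr. Activation was read as luciferase luminescence.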
On the % scale 0 is the no-effect control and ±100 the full control effect.

Nuclear receptor subfamily 1 group I member 2 (Homo sapiens), sequence (O75469 whole entry, looked up): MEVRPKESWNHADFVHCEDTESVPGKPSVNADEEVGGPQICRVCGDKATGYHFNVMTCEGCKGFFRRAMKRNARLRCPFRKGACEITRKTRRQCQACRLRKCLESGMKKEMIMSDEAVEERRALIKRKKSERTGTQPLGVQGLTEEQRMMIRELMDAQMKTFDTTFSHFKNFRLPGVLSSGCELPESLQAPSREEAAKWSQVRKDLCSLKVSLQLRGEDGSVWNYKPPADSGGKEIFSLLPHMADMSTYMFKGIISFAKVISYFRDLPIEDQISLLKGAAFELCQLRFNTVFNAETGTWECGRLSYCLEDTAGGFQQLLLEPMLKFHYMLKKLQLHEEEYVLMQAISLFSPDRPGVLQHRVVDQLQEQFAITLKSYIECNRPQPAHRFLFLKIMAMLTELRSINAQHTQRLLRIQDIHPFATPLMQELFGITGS
Nuclear receptor subfamily 1 group I member 2 (Rattus norvegicus), sequence (Q9R1A7 whole entry, looked up): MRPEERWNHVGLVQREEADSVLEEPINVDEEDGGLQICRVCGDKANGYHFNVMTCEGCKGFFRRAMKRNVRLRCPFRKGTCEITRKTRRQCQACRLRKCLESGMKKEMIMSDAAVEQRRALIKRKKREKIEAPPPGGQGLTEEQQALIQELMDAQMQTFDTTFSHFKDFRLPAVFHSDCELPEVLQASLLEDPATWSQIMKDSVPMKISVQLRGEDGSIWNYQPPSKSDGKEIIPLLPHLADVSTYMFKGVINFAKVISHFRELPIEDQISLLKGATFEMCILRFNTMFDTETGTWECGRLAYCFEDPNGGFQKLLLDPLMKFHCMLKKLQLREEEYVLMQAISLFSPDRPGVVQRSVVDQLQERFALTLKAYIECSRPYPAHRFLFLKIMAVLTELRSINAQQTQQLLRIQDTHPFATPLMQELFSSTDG
Cytochrome P450 2D6 (Homo sapiens), sequence (P10635 whole entry, looked up): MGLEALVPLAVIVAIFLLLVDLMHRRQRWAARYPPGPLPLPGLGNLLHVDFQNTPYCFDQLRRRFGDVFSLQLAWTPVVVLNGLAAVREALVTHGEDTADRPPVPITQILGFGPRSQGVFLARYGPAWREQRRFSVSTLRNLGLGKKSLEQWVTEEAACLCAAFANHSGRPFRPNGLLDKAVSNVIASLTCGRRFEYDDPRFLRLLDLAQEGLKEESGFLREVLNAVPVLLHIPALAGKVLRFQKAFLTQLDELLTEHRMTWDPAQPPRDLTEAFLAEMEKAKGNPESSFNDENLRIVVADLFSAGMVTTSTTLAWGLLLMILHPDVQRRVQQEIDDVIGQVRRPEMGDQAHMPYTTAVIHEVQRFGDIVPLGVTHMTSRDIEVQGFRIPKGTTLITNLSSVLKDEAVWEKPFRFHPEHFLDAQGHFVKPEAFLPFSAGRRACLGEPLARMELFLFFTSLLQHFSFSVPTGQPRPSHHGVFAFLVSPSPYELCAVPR
Cytochrome P450 2C19 (Homo sapiens), sequence (P33261 whole entry, looked up): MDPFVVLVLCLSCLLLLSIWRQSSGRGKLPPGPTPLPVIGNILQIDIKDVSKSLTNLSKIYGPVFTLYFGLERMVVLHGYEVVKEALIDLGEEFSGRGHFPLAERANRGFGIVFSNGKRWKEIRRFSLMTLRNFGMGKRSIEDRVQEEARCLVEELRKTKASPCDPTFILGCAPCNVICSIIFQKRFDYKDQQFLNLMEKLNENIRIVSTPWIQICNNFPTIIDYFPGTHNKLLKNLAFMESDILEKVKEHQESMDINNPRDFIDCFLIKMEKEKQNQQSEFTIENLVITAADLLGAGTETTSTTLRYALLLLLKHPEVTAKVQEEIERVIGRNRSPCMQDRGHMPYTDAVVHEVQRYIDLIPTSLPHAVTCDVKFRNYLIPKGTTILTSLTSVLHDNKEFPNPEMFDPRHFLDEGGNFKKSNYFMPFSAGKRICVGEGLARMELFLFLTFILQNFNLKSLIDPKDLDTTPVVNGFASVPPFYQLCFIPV

Regarding `O=C(O)[C@H](O)[C@@H](O)[C@H](O[C@@H]1O[C@H](CO)[C@H](O)[C@H](O)[C@H]1O)[C@H](O)CO`, the Potency result in [1], in experiment [2], in experiment [3], in experiment [4] and in experiment [5] was “inactive” each time.

As for `COc1ccc2c(c1)c(CC(=O)OC/C=C(\C)CC/C=C(\C)CCC=C(C)C)c(C)n2C(=O)c1ccc(Cl)cc1`, the Potency entry in experiment [1], in [2], in experiment [3] and in [6] was “inactive” in each case. In [7], the Potency is 15.5 µM (active).

As to `Cc1cccc2cccnc12`, the Potency result in experiment [1], in experiment [2], in experiment [3], in experiment [4] and in experiment [5] was “inactive” throughout.

On to `CN1CCN2c3ccccc3Cc3ccccc3C2C1` (stereo unspecified), for which the Potency result in experiment [1], in experiment [2], in experiment [3], in [6] and in [7] was “inactive” each time.

Turning to `Cc1cccc(C)c1NC(=O)c1ccc(N)cc1`, the Potency entry in experiment [1], in [2], in experiment [3], in [4], in experiment [5] and in experiment [7] was “inactive” each time.

Take `Clc1nnc(Cl)c2ccccc12`: the Potency result in experiment [1], in experiment [2], in [3], in experiment [6] and in experiment [7] was “inactive” throughout.

In the case of `CC(N=C(NC#N)Nc1ccncc1)C(C)(C)C` (stereo unspecified), the Potency result in experiment [1], in [2], in [3] and in experiment [6] was “inactive” each time. Besides, the max activation in [8] is -8.82% (inactive). Further, the Potency in experiment [7] was 1.55 µM (active).

As to `Cc1cc(C(C)(C)C)cc(C)c1CC1=NCCN1`, the Potency result in experiment [1], in experiment [2], in experiment [3], in [4], in experiment [9] and in experiment [7] was “inactive” each time. Further, the max activation in experiment [8] is -6.02% (inactive).

Regarding `Oc1ccccc1O`, the Potency result in experiment [1], in experiment [3] and in experiment [6] was “inactive” throughout. Also, the Potency in [2] was 27.6 µM (active) and 21.7 µM (active); in experiment [4], 22 µM (active) and inactive; in [7], 80.6 µM (active) and inactive.

On to `Cc1ccc(C(=O)O)cc1`, for which the Potency result in experiment [1], in [2], in [3], in experiment [4] and in [7] was “inactive” throughout.

With `COCCOc1cc2cc(C(=O)NC3CCN(C(C)C)CC3)n(CC(=O)Nc3ccc(Cl)cn3)c2cn1`, the Potency entry in experiment [1], in experiment [2], in [3], in [4] and in [5] was “inactive” each time.

With `O=C1CCc2ccc(OCCCCN3CCN(c4cccc(Cl)c4Cl)CC3)cc2N1`, in [1], the Potency result was “inactive”. Besides, the results for the Potency in experiment [2] and in experiment [6] were 21.1 µM (active) and 23.7 µM (active), respectively. Moreover, the max activation in [8] was -4.05% (inactive).

Regarding `Cl[Si](Cl)(c1ccccc1)c1ccccc1`, the Potency entry in [1], in [2] and in experiment [3] was “inactive” throughout. For the same compound, the Potency in [7] is 20.5 µM (active).

Take `C=CC(C)(CCC=C(C)C)OC=O` (stereo unspecified): the Potency entry in [1], in experiment [2], in [6] and in [4] was “inactive” each time. Also, in [7], the Potency was 20 µM (active).

With `CCn1c2ccccc2c2cc([N+](=O)[O-])ccc21`, the Potency entry in [1], in experiment [2], in experiment [6] and in experiment [5] was “inactive” throughout. For the same compound, the Potency in [4] is 19.3 µM (active); in experiment [7], 7.96 µM (active).

Consider `Nc1ccc(C(=O)O)c(O)c1`, for which the Potency result in experiment [1], in experiment [2], in [6], in [4], in [9] and in experiment [7] was “inactive” each time. Moreover, the max activation in experiment [8] was -0.56% (inactive).
